Our source for the AC50 and activity, negative = inhibition values is PubChem BioAssay AID1851 (National Center for Advancing Translational Sciences (NCATS), 2009).

“And” between values parts separate entries of the source, which are not always exact repeats. Equal entries are not always repeated. Out of some 16,000 compounds screened, about 2,600 (16%) were called active. Inconclusive results (about 20%) are left out. What follows is part of a selection rich in actives, with near analogues and random picks from the rest. Unmarked numbers belong to inactive results. Calls come from the whole dose curve; as a rule, active = well fitted curve in the direction sought with a large enough effect; inconclusive = small, poorly fitted or top-dose-only effect, or effect the other way; inactive = no such curve, though single readings can be large or run the other way.
% is set by controls: 0 for no effect and ±100 for the full control effect.

Chain of Cytochrome P450 2D6 (Homo sapiens) (P10635 whole entry, looked up): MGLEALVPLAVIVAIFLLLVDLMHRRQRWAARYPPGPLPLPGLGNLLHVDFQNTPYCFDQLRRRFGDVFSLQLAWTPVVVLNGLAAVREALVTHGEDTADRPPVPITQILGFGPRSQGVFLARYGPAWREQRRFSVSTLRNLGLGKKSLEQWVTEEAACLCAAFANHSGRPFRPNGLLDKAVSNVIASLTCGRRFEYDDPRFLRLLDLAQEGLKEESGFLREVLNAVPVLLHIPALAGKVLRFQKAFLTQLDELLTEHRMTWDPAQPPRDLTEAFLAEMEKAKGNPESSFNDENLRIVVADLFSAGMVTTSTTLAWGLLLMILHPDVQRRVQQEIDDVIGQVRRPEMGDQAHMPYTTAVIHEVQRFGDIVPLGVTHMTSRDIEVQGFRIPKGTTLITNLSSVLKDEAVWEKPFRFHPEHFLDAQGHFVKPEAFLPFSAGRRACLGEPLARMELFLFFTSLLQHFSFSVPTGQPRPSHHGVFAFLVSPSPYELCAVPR

This test has as its target Cytochrome P450 2D6 (Homo sapiens) (UniProt P10635). Put plainly: Cytochrome panel assay with activity outcomes. The settings on record: recombinant CYP, pro-luciferin dealkylation, luminescence, p450-cyp2d6; series mostly up to 57.1 µM.
For orientation: AC50 means the concentration at which the activity in the assay is half-maximal. `Cc1nc2ccccc2c(=O)n1-n1cnnc1`: the AC50 entry was “inactive”.

Regarding `CC(C)C(=O)N1C2CCC1CC(O)(c1ccc(F)cc1)C2` (centres undefined), the AC50 entry is “inactive”.

Consider `CC[C@H](CO)NC(=O)[C@@H]1C=C2c3cccc4c3c(cn4C)C[C@@H]2N(C)C1`, for which the AC50 was 39.8 µM (active).

For `N[C@@H](CSC1c2ccccc2-c2ccccc21)C(=O)O`, the activity, negative = inhibition was -14.3% [at 11.4 µM].

Consider `COc1cc2c(cc1OC)[C@H](C)NCC2`, for which the AC50 result is “inactive”.

Turning to `c1cc(CN2CCC3(CCNCC3)CC2)ccn1`, the AC50 result was “inactive”.

As to `CCC(=O)O[C@H]1CC[C@H]2[C@@H]3CCC4=CC(=O)CC[C@]4(C)[C@H]3CC[C@]12C`, the AC50 entry was “inactive”.

`CN1C[C@@H](CS(=O)(=O)N(C)C)C[C@H]2c3cccc4c3c(cn4C)C[C@@H]21`: the AC50 is 3.98 µM (active).

As for `CCC1=C(C[C@H]2NCCc3ccccc32)C[C@@H]2c3cc(OC)c(OC)cc3CCN2C1`, the concentration at half-maximal activity (AC50) was 2.51 µM (active).

For the molecule `CN(C)CS/C(N)=N/[C@H](O)C(Cl)(Cl)Cl`, the activity, negative = inhibition was -6.69% [at 11.4 µM].

As for `O=[N+]([O-])c1ccc(N2CCNCC2)cc1NC1CC1`, the AC50 result is “inactive”.

For `NC(=O)c1ccc(-c2nc(-c3ccc4c(c3)OCO4)c(-c3ccccn3)[nH]2)cc1`, the concentration at half-maximal activity (AC50) is 12.6 µM (active).

For `O=[N+]([O-])c1ccc(N2CCNCC2)cc1NCC1CCCO1` (centres undefined), the AC50 entry is “inactive”.

`CC[C@H]1CN2CC[C@@H]1C[C@H]2[C@@H](O)c1ccnc2ccc(OC)cc12`: the AC50 is 3.16 µM (active).

Regarding `CCCN(CCC)C(=O)Cc1c(-c2ccc(Cl)cc2)nc2c(Cl)cc(Cl)cn12`, the AC50 result was “inactive”.

Consider `CN1C(=O)CCS(=O)(=O)[C@@H]1c1ccc(Cl)cc1`, for which the AC50 result is “inactive”.

In the case of `Oc1ccc2c3c1O[C@H]1c4oc5ccccc5c4C[C@]4(O)[C@H](C2)N(CC2CC2)CC[C@@]314`, the AC50 is 1.26 µM (active).

In the case of `C=C1[C@@H]2CC[C@H]3[C@@]4(C)C[C@@H](O[C@@H]5O[C@H](CO)[C@H](OS(=O)(=O)O)[C@@H](OS(=O)(=O)O)[C@@H]5OC(=O)CC(C)C)C[C@@H](C(=O)O)[C@H]4CC[C@@]3(C2)[C@H]1O`, the AC50 result is “inactive”.

Turning to `CC[C@]1(C2=NCCN2)Cc2ccccc2O1`, the AC50 is 12.6 µM (active).

On to `NC(=O)CI`, for which the AC50 result was “inactive”.

Regarding `CC(C)[N+](C)(CCOC(=O)C1c2ccccc2Oc2ccccc21)C(C)C`, the AC50 is 31.6 µM (active) and 1.26 µM (active).

In the case of `O=C1CS[C@@H](c2ccccc2Cl)c2cc(Cl)ccc2N1`, the AC50 result is “inactive”.

As to `C[C@H]1C(=O)O[C@@H]2CCN3CC=C(COC(=O)[C@@](C)(O)[C@@]1(C)O)[C@H]23`, the AC50 result is “inactive”.

Consider `Cc1ccc(S(=O)ON2CCC(C(=O)O)(c3ccccc3)CC2)cc1` (centres undefined), for which the activity, negative = inhibition is 20.9% [at 11.4 µM].

As for `C=C[C@]12CN(C)[C@H]3C1[C@@]1(C(=O)Nc4ccccc41)[C@H]1C[C@H]2[C@H]3CO1`, the AC50 entry was “inactive”.

Regarding `COC(=O)C1(C)C=C2C(=C(C)C(=O)C2C)CN1` (centres undefined), the AC50 result was “inactive”.

Regarding `C=CCN1C[C@H](C)N([C@H](c2ccc(C(=O)N(CC)CC)cc2)c2cccc(OC)c2)C[C@H]1C`, the AC50 was 1.58 µM (active).

Regarding `CC(C)Oc1cccnc1N(C)C1CCN(Cc2ccccc2)CC1`, the AC50 was 7.94 µM (active).

`CCOP(=O)(OCC)C(NC(C)=O)C(Cl)(Cl)Cl` (centres undefined): the AC50 result is “inactive”.
